Bioassay records deposited in PubChem by The Scripps Research Institute Molecular Screening Center.
CHRM4 agonist – human M4 muscarinic receptor agonists, primary screen, CHO-K1 cells, Fluo-8 calcium fluorescence. CHO-K1 hM4/Gqi5; vehicle 0%, full acetylcholine response 100%. activation, % at 3 µM. hit rate 0.14% among 360,000. AID 624127, 2012;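 active means activation above the run mean over all test wells plus 3 SD, cut at about 32% in these data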;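 further: peak over basal fluorescence ratio per well then scaled between controls; 0% = DMSO wells and 100% = acetylcholine at EC100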
Target sequence (P08173 whole entry, looked up): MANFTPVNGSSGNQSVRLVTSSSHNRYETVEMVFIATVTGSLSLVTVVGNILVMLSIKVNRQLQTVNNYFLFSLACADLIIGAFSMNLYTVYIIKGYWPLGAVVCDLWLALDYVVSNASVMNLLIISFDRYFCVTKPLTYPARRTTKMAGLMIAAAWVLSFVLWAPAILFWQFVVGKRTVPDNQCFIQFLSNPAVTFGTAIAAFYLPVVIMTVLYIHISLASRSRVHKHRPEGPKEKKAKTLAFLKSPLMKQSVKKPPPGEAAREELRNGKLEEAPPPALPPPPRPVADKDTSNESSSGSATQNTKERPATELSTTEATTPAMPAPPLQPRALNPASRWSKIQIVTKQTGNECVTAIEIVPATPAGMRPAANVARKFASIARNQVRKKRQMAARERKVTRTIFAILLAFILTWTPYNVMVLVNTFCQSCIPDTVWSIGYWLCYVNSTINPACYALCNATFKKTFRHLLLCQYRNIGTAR
M1 PAM – human M1 muscarinic receptor positive allosteric modulators, primary screen, CHO-K1 cells, Fluo-8 calcium fluorescence, 1536-well | Muscarinic acetylcholine receptor M1 (Homo sapiens), P11229 | CHO-K1 hM1, ACh EC20; 0% = ACh EC20, 100% = maximal ACh | activation, % at 3 µM | hit rate 0.088% among 360,000 | AID 588819, 2011; in the data active means activation above about 19%, passing the limit was not always enough
CHRM4 PAM – human M4 muscarinic receptor positive allosteric modulators, primary screen, CHO-K1 cells, Fluo-8 calcium fluorescence; Muscarinic acetylcholine receptor M4 (Homo sapiens), P08173; CHO-K1 hM4/Gqi5, ACh EC20; 0% = ACh EC20, 100% = maximal ACh; activation, % at 3 µM; hit rate 0.4% among 360,000;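 active means activation above its plate's cutoff, the mean activation of sample wells plus 3 SD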
M4 antag – human M4 muscarinic receptor antagonists, primary screen, CHO cells, Fluo-8 calcium fluorescence; inhibition, % at 3 µM; Muscarinic acetylcholine receptor M4 (Homo sapiens), P08173; hit rate 0.73% among 360,000; CHO-hM4 cells, ACh EC80; AID 624125, 2012;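 active means inhibition above its plate's cutoff, the mean inhibition of sample wells plus 3 SD, cut at about 27% in these data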;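 further: 0% = acetylcholine EC80 with DMSO and 100% = DMSO without agonist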
M1 ag – human M1 muscarinic receptor agonists, primary screen, Fluo-8 calcium fluorescence, CHO-K1 cells, HTS; hit rate 0.33% among 360,000; Muscarinic acetylcholine receptor M1 (Homo sapiens), P11229; CHO-K1 hM1, agonist mode; 0% DMSO, 100% acetylcholine EC100; AID 588814, 2011; activation, % at 3 µM;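 active means activation above the run's mean compound activation plus 3 SD, cut at about 16% in these data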;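 further: peak over basal fluorescence ratio within a 140 s kinetic read after compound addition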
M1 antag – human M1 muscarinic receptor antagonists, primary screen, CHO-K1 cells, Fluo-8 calcium fluorescence, 1536-well | CHO-K1 hM1, ACh EC80 antagonist | hit rate 1.3% among 360,000 | inhibition, % at 3 µM | Muscarinic acetylcholine receptor M1 (Homo sapiens), P11229 | AID 588852, 2011;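 active means percent inhibition above its own plate's cutoff, namely the mean of that plate's compound wells plus 3 SD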;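 further: peak over basal fluorescence ratio during 140 s after agonist addition; 0% = ACh EC80 plus DMSO and 100% = DMSO alone without agonist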
Numbers without * were called inactive. Most compounds without a hit are left out; they make up all but 2.2% or so of the library.

SMILES	CHRM4 agonist	M1 PAM	CHRM4 PAM	M4 antag	M1 ag	M1 antag
CCC(=O)NCCn1ccc2ccccc21	1	3	6	-6	-3	-5
CN(C)c1ccc(/C=C/c2nc3ccccc3c(=O)n2-c2ccc(C(=O)O)cc2)cc1	55*	-30	-18	16	70*	39*
C[C@H](CO)N1C[C@H](C)[C@@H](CN(C)C(=O)NC2CCCCC2)Oc2ccc(NC(=O)CCC(F)(F)F)cc2C1=O	2	11	24*	0	-1	-6
Cn1c(=O)c2c(nc(SCCN3CCCCC3)n2Cc2ccc(Cl)cc2)n(C)c1=O	1	-26	-9	4	-7	33*
Cc1ccc(N(C)S(=O)(=O)c2cccc(C(=O)OCC(=O)c3c(N)n(C)c(=O)n(C)c3=O)c2)cc1	22	-16	-11	30*	6	33*
CCOC(=O)c1[nH]c(C)c(CN(C(C)=O)c2ccc(OCC)cc2)c1C	-1	-29	-19	17	-14	26*
COc1ccc(/C=C2/C(=O)N(c3ccccc3)N=C2C)cc1	6	20	3	3	5	-18
O=C(COC(=O)CCc1nc2ccccc2c(=O)[nH]1)Nc1c(Cl)cccc1C(F)(F)F	1	6	0	0	-1	-9
c1ccc(CNc2nc(-c3cccnc3)cs2)cc1	2	8	6	-2	-10	1
COc1ccccc1C1CC(c2ccccc2)=NN1S(=O)(=O)c1ccccc1 (stereo not given)	-1	3	9	3	-2	-31
O=C(CSCc1ccccc1F)NCc1ccc(F)cc1	15	-6	-14	13	-3	27
COc1ccc(C(C(=O)NC(C)(C)C)N(CCC(C)C)C(=O)CCC(=O)Nc2cc(C)on2)cc1 (stereo not given)	0	30*	6	-4	-2	-26
Cc1cccc(N(CC(=O)N2CCN(C)CC2)S(=O)(=O)c2ccccc2)c1	0	-4	-13	14	-14	7
CCn1nc(C(=O)OCC(=O)c2ccc(F)cc2)c2ccccc2c1=O	7	9	28*	-8	-7	0
C=CCNC(=S)N(Cc1ccccc1)Cc1ccc(F)cc1	-2	-4	-8	5	-14	-5
Cc1ccc(S(=O)(=O)N2CCCC(C(=O)NCc3cccnc3)C2)cc1Cl (stereo not given)	2	6	-3	10	-6	-10
CC1CN(c2ccc(NC(=S)Nc3ccc(N4CC(C)OC(C)C4)cc3)cc2)CC(C)O1 (stereo not given)	2	4	-10	-1	-3	-5
O=[N+]([O-])c1ccccc1/C=C/CN1CCCCC1CO (stereo not given)	2	-12	-4	9	-7	9
C=CC[C@@H](CC(=O)N(CCO)Cc1ccccc1)C(=O)N[C@H](COC(=O)[C@@H](CC=C)Cc1ccc(F)cc1)Cc1ccccc1	11	-5	-12	31*	0	17
COc1cc(NC(=O)C2=C(N3CCOCC3)/C(=C\c3ccc(N(C)C)cc3)CCC2)cc(OC)c1OC	1	8	21*	3	-5	0
CC(=O)N1Cc2[nH]c3ccccc3c2CC1C(=O)O (stereo not given)	0	7	-8	-2	4	2
CSc1nncc(-c2ccc(F)cc2)n1	33*	3	-1	3	-4	-3
O=C(Cn1c(=O)oc2cc(S(=O)(=O)N3CCCCCC3)ccc21)NC1CCCCC1	2	15	17*	-16	7	-4
CN(C)c1ccc(CN2CCC(C(=O)NC(c3ccc(F)cc3)c3ccc4ccccc4n3)CC2)cc1 (stereo not given)	8	-28	-7	8	-7	54*
O=[N+]([O-])c1cccc(/C=N/n2cnnc2)c1	0	12	20*	7	-5	-18
SMILES	CHRM4 agonist	M1 PAM	CHRM4 PAM	M4 antag	M1 ag	M1 antag
O=C(/C=C/c1ccccc1)CC(O)(c1ccccc1)C(F)(F)C(F)F (stereo not given)	-2	-22	-33	47*	-8	38*
O=C(COC(=O)/C=C/c1ccccc1)Nc1ccc2c(c1)OCCO2	0	27*	27*	-19	2	-18
COc1cc(OC)cc(C(=O)Nc2nc(CC(=O)NCc3ccc(F)cc3)cs2)c1	19	-8	-4	5	-3	18
Cc1ccc(S(=O)(=O)NCCNS(=O)(=O)c2ccc(C)cc2)cc1	5	0	-1	4	-1	2
Cc1ccc2c(Cl)cc(Cl)c(OCC(=O)NC(C)(C)C)c2n1	-2	7	-5	0	-2	-4
Cc1cccc(C)c1OCC(=O)N(Cc1ccco1)C1CCS(=O)(=O)C1 (stereo not given)	32*	1	-3	0	-3	-7
Cc1ccc2cccc(S(=O)(=O)Nc3c(C)n(C)n(-c4ccccc4)c3=O)c2n1	0	3	0	-1	-4	1
Cc1ccc(S(=O)(=O)Nc2ccccc2C(=O)Nc2nc(-c3ccc(F)cc3)cs2)cc1	12	-17	-24	21	-1	35
CC(O)(c1cccc(F)c1)c1nc(-c2cnc3ccccc3c2)cs1 (stereo not given)	9	-3	-4	-13	0	-2
CC(=O)c1c(C)[nH]c(C(=O)OCC(=O)Nc2ccc(C)cc2[N+](=O)[O-])c1C	11	-2	0	12	3	6
CC(CCC(=O)NN)C1CCC2C3CCC4CC(O)CCC4(C)C3CCC12C (stereo not given)	0	6	3	-6	-2	-13
CCCCCCCn1ccc(=N)cc1	0	-20	-11	14	-5	41
COCCNC(=O)CN1C(=O)NC2(CCCc3ccccc32)C1=O (stereo not given)	0	4	2	-8	0	67*
CCNC(=S)N(CCN(C)C)Cc1cc2cc3c(cc2[nH]c1=O)OCO3	0	7	4	-6	-3	-17
CCOC(=O)c1ccc(NC(=S)NN)cc1	1	9	20*	-12	-2	-18
COc1c(C)cc(C(=O)C2CCCN(Cc3ccc(Oc4ncccn4)cc3)C2)cc1C (stereo not given)	7	-19	-24	1	-1	35*
